# D3 ag: activates the human D3 dopamine receptor; P35462; max activation, %; AID 652048; D3R DiscoveRx beta-arrestin cells, luminescence, 90 min; hit rate 0.58% among 410,000; in the data active means max activation above about 30%
#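 Agonist-mode cell screen: cells plated at 1500/well and incubated overnight at 37 °C, then exposed to library compounds for 90 min at 37 °C. Detection reagent was added for 30–60 min at room temperature, and luminescence was read.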
# GLP-1R inv ag: acts as inverse agonist at human GLP-1 receptor; HEK293 GLP-1R CRE-luciferase, luminescence, 24 h; GLP-1R form is constitutively active; Potency, µM (top dose mostly 38.3 µM), most hits filed as inhibitors; hit rate 1.6% among 410,000; AID 624417; P43220; further: nearly all actives have a fitted effect of over 55% in size
#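 Inverse agonism was detected as reduced cAMP-driven luciferase luminescence after 24 h compound treatment. The cells were HEK293 clones expressing constitutively active human GLP-1R with the reporter. Reporter-only and GPR119 cell lines served as counterscreen controls.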
# ClpP mod: qHTS Assay for Activators of ClpP | purified B. subtilis ClpP, FRET peptide cleavage, 20 min | ATP-dependent Clp protease proteolytic subunit (Bacillus subtilis (strain 168)), P80244 | hit rate 1.9% among 340,000 | Potency, µM (top dose mostly 57.5 µM); active means well fitted falling curve with a large enough effect; inconclusive means small, poorly fitted or top-dose-only effect; inactive means no such curve, though single readings can be large or run the other way; further: the source files actives as falling curves though it sought activators and does not explain the sign; nearly all actives have a fitted effect of over 65% in size
#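 Buffer: 100 mM Tris/HCl pH8, 100 mM KCl, 0.05% low protease BSA, 2.5% glycerol, 0.01% Tween-20. ClpP 10 microg/mL final; 20 min RT; delta FRET normalized to ADEP and DMSO controls.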
# GLP-1R agonist: agonists of human GLP-1 receptor; P43220; HEK293 GLP-1R CRE-luciferase, luminescence, 4-6 h; cells express a hypersensitive GLP-1R form; Potency, µM (top dose mostly 45.6 µM), most hits filed as activators; hit rate 0.007% among 380,000; AID 624172
# HEK293 tox: cytotoxic in the GLP-1 receptor inverse agonist counter-screen; Potency, µM (top dose mostly 38.3 µM), most hits filed as inhibitors; HEK293 cAMP-luciferase reporter cells, luminescence, 24 h; hit rate 0.13% among 410,000; AID 624418;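 further: loss of luciferase light is scored as toxicity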
#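 Step one: seed cells (200 cells/uL, DMEM with 10% Nu serum, 1% pen-strep). Step two: 12-hour incubation at 37 deg C. Step three: pin 23 nL compound, incubate 24 hr. Step four: add luciferase reagent, read luminescence 12 min later.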
# D3 antag: antagonists of human D3 dopamine receptor; AID 652054; P35462; D3R cells, DiscoveRx beta-arrestin luminescence, antagonist mode; hits give low values; max response, negative = inhibition, %; hit rate 2.5% among 360,000; in the data active means max response below about -50%; inconclusive means no clear call, values can overlap the other calls
#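 Cells plated overnight at 1500 cells/well, then exposed to library compounds with dopamine controls for 90 minutes at 37 degrees C. DiscoveRx reagent added for 30–60 minutes at room temperature; luminescence read, quantitative HTS format.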
# A number is an active result; - = inactive; ? = inconclusive; . = not tested or not shown; [ ] = dose if it differs, or a comment. This is a sample that favours compounds with a hit; in the whole collection about 5.7% have one here. Unless noted, the call rests on the fitted dose curve; in most records, active means well fitted curve in the direction sought with a large enough effect; inconclusive means small, poorly fitted or top-dose-only effect, or another doubt; inactive means no such curve, though single readings can be large; an effect the other way counts as inactive or inconclusive.
SMILES,D3 ag,GLP-1R inv ag,ClpP mod,GLP-1R agonist,HEK293 tox,D3 antag
c1ccc(CCCN2CCN(c3ccccn3)CC2)cc1,-,-,-,-,-,-62.5
CC1CCCN(c2ccc3nc4ccccc4c(=O)n3n2)C1 (stereo unspecified),-,5µM,.,-,-,-
CCN(CC)S(=O)(=O)c1cc(NC(=O)CSc2nc3c(cc2C#N)C(=O)CC(C)(C)C3)ccc1C,34,-,-,-,-,-
CN(C)c1nc(NCc2ccccc2)nc(N/N=C/c2ccc3c(c2)OCO3)n1,-,10µM,-,-,?,-
O=C(Cn1cc(SCc2cccc(F)c2)c2ccccc21)N1CCCC1,-,?,-,.,-,.
COc1ccccc1CNc1ccccc1F,-,-,.,-,-,-
Cn1c(C(=O)NCC2CCCO2)cc2c(=O)[nH]c3ccccc3c21 (stereo unspecified),-,-,22µM,-,-,-
O=C(N/N=C/c1cn(-c2ccccc2)nc1-c1cccs1)c1ccc(Cl)cc1,-,6.3µM,32µM,-,-,-
Cc1ccc(-c2nnn(CC(=O)Nc3ccccc3-c3ccccc3)n2)c(-n2cnnn2)c1,-,-,11.2µM,-,-,-
C=CC[n+]1c(-c2ccc(Cl)cc2Cl)csc1Nc1ccc(NC(C)=O)cc1,-,-,.,-,?,?
Cc1ccc(C)c(N2CCN(c3c(CN4CCCC4)c(=O)oc4ccccc34)CC2)c1,-,-,-,.,-,.
CSc1ccc(CCNC(=O)CCc2c(C)nc3cc(-c4ccccc4)nn3c2C)cc1,-,-,-,-,-,.
COc1ccc(CNCCC(c2ccc(OC(C)C)cc2)c2ccccc2OC)cc1 (stereo unspecified),-,5.6µM,-,-,?,-
COc1ccc(OC)c2c1CCC2=O,-,-,32µM,-,-,-52
CCOc1ccc(-n2c(=O)c3c4c(sc3n(CC(=O)Nc3cccc(C(F)(F)F)c3)c2=O)CCCCC4)cc1,-,-,-,-,-,.
Nc1ccc2c(c1)-c1ccccc1S(=O)(=O)N2,-,-,-,-,-,-
O=C1C(Cl)=C(Nc2ccc3cn[nH]c3c2)C(=O)c2ccccc21,-,?,.,-,?,-120
Cc1cccc(-n2ncc3c(Nc4c(C)cc(C)cc4C)ncnc32)c1,-,5.62µM,-,.,-,.
Cn1cccc1CNCc1ccccc1Cl,-,-,-,-,-,-64
OC(COC(c1ccccc1)c1ccccc1)CN1CCc2ccccc2C1 (stereo unspecified),-,10µM,.,?,-,-53.9
Cc1cc(C(=O)N/N=C/c2ccc(-c3cccc(Cl)c3)o2)n[nH]1,-,?,.,-,-,-61.3
CCN(CC)c1ccc2c(c1)oc(=O)c1c(Cl)cc(=O)oc12,-,-,-,-,-,-91
COc1ccc(Br)cc1/C=C/C(=O)Nc1ccc(C)cc1,-,4.5µM,-,-,-,-75
CC(CNC(=O)Cn1c(-c2cccs2)cc2ccccc21)c1ccccc1 (stereo unspecified),-,?,15.8µM,.,-,.
CCOc1ccc(Br)cc1C1C(C(=O)Nc2ccccc2OC)=C(C)Nc2nnnn21 (stereo unspecified),-,-,-,.,-,.
SMILES,D3 ag,GLP-1R inv ag,ClpP mod,GLP-1R agonist,HEK293 tox,D3 antag
N#Cc1ccccc1OCCCNC1CCCC1,-,-,.,-,-,-80
O=C(Nc1ccc(-c2nc3ccccc3[nH]2)cc1)C1CCCN(Cc2ccn[nH]2)C1 (stereo unspecified),-,-,-,-,-,-
Cc1ccc(NC(=O)N2CCN(c3nnc(C)c4c(C)n(-c5ccccc5)nc34)CC2)cc1Cl,-,-,-,.,-,.
COc1ccc(-c2nc(SCC(=O)NC3CCCC3)c(-c3ccc(F)cc3)[nH]2)cc1,-,?,-,.,-,.
COCCN1CCN(Cc2nc(C3(c4ccc(C)cc4)CCCC3)no2)CC1,-,-,.,-,-,-54
CCSc1ncc(Cl)c(C(=O)Nc2sc(C(C)=O)c(C)c2C(=O)OC)n1,-,-,-,.,-,.
O=S(=O)(c1ccc2ccccc2c1)N1CCN(C2CCN(Cc3ccccc3)CC2)CC1,-,-,-,-,-,-61
COc1ccc(C(=O)Nc2ccc3c(c2)nc(CN2CCCC2)n3C)cc1,45,-,-,-,-,-
CCc1cccc(N2C(=O)CSC23C(=O)Nc2ccccc23)c1 (stereo unspecified),-,-,-,-,-,.
COc1ccc(C(=O)Nc2ccc3c(c2)OCO3)cc1S(=O)(=O)N1CCOCC1,-,-,-,-,-,-
O=C(Nc1ccc(Cl)cn1)c1ccc2nccnc2c1,-,-,-,-,-,-
COc1cccc(CN2CCN(Cc3cccc(Oc4ccccc4)c3)CC2)c1OC,-,6.3µM,-,-,?,-59
COc1cc(NC(=O)C(C)Oc2ccccc2)c(OC)cc1NC(=O)c1ccccc1 (stereo unspecified),36,?,-,-,-,-
CN(C)c1ccc(NC(=S)c2ccccn2)cc1,-,5.6µM,-,-,-,-
COC(=O)c1cc(=O)n(-c2ccccc2)c(=Nc2ccccc2)s1,-,?,-,-,-,-61.4
Cc1ccc(S(=O)(=O)c2nc(S(=O)(=O)c3ccccc3)sc2N2CCN(C)CC2)cc1,-,?,-,-,-,-85.8
Fc1ccc(Nc2nc(NCc3ccco3)c3ccccc3n2)cc1,-,3.5µM,-,-,?,-
O=C(c1cc(-c2ccccn2)nc2c(Cl)cccc12)N1CCN(S(=O)(=O)c2ccccc2)CC1,-,-,-,-,-,-
C/C(=N\NC(=S)NC(C)C)c1ccc2c(c1)OCCO2,-,10µM,-,-,4.47µM,-
CC(=O)Nc1ccc(S(=O)(=O)NCc2csc(C)n2)cc1,-,-,-,-,-,-
O=C(NCc1ccccc1Br)c1ccc2c(c1)nc1n2CCOC1,-,-,-,.,-,.
CCCC(=O)Nc1ccc2nn(-c3ccc(OC)cc3)nc2c1,-,-,-,-,-,-
CSc1ccc(C2=CC(=O)C[C@H](c3ccc4c(c3)OCO4)C2)cc1,-,-,-,-,-,-52
COc1ccc2c(c1)c1c(c(=O)n(Cc3ccccc3)c(=O)n1CC(=O)Nc1c(C)cccc1C)n2C,-,-,-,-,-,.
O=C(C(=O)N(Cc1ccccc1)Cc1ccccc1)c1c(-c2ccccc2)[nH]c2ccccc12,-,?,-,-,?,-
Cc1ccc(-n2c3c(c(=O)[nH]c2=O)C(NC(=O)c2ccccc2C)(C(F)(F)F)C(=O)N3)cc1 (stereo unspecified),-,-,-,.,-,.
CC1(C)CC2CC(C)(CN2S(=O)(=O)c2ccc(C(=O)Nc3ccc(Cl)c(S(=O)(=O)N4CCOCC4)c3)cc2)C1 (stereo unspecified),-,3.5µM,?,-,-,-
CC1(C(=O)NCCC(F)(F)F)Cc2c(-c3cccc(C(N)=O)c3)ccnc2O1 (stereo unspecified),-,-,-,-,-,-59

# Compound activity (PubChem BioAssay)
